# D1 PAM: potentiators of human D1 dopamine receptor | potentiation, % at 10 µM | HEK293 TREx D1 cells, calcium flux, dopamine EC20 potentiation | 360,000 tested, 0.036% active | AID 504651; in the data active means potentiation above about 30%; further: 0% is about no effect
# TRHR ag: agonists of human TRH receptor | TRHR cells, calcium flux fluo-8, FDSS agonist mode | 360,000 tested, 0.18% active | activation, % at 2 µM | AID 493084 | P34981; further: 0% is about no effect
# Target sequence (P34981 whole entry, looked up): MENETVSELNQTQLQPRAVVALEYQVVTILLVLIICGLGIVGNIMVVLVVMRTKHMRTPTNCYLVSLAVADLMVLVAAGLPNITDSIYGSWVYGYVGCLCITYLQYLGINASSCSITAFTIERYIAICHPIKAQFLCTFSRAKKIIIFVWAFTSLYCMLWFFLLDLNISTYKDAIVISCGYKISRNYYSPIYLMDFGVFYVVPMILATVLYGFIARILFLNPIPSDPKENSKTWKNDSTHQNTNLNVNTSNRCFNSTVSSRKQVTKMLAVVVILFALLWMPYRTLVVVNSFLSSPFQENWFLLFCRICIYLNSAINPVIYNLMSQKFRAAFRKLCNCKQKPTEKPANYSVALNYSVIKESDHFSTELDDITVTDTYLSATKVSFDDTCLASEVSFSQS
#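 Agonist-mode FDSS calcium read (Ex 480/Em 530, 1 s cycles) in 1536-well TRHR cells with fluo-8 dye, after 10-cycle baseline and 23 nL compound addition; TRH at EC20 (10 nM final) added afterwards for the enhancer phase.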
# D1 antag: human D1 dopamine receptor antagonism; P21728; AID 504652; activity change, negative = inhibition, % at 10 µM; 360,000 tested, 3.2% active; HEK293 TREx D1 cells, calcium flux, dopamine EC80; active compounds read low; in the data active means activity change below about -30%; further: on the % scale 0 is the no-effect control and ±100 the full control effect
#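 Allosteric or orthosteric antagonism assessed as attenuation of the calcium response to EC80 dopamine, added 180 s after compound, in induced HEK293 Trex D1 cells loaded with no-wash calcium dye.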
# D1 agonist: human D1 receptor agonism; AID 504660; activation, % at 2 µM; P21728; 360,000 tested, 1% active; HEK293 T-REx D1 cells, calcium flux, agonist mode; further: 0% is about no effect
#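 Agonism was scored from calcium flux recorded over 180 s (1 read/s) after pintool compound addition, following a 10-cycle baseline. Cells were inducible force-coupled HEK293 TREx D1, plated overnight at 30 C and loaded with no-wash calcium dye.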
# LDHA block: inhibitors of human lactate dehydrogenase A | 480,000 tested, 0.15% active | activity change, % (values are at about 110 or 230 µM) | purified LDHA, NADH/diaphorase-resazurin fluorescence; active compounds read low | AID 1347041 | P00338; in the data active means activity change below about -30%;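 further: plate controls were DMSO wells for no effect and wells without enzyme for full effect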
#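 Human LDH5 (2 nM) was incubated with 0.06 mM NADH and 0.2 mM pyruvate for 5 min at room temperature in Tris pH 7.4. Remaining NADH was coupled through diaphorase/resazurin, and resorufin fluorescence was read at 0 and 20 min.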
# TRHR PAM: TRH receptor (human) allosteric enhancement. P34981. TRHR cells, fluo-8 calcium fluorescence, EC20 TRH enhancement. enhancement, % at 2 µM. 360,000 tested, 0.66% active; in the data active means enhancement above about 30%; further: 0% is about no effect
#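 Enhancer read-out: after compound pinning and an initial kinetic agonist-mode read, an EC20 of TRH (10 nM final) was injected and fluo-8 calcium signal (Ex 480/Em 530) followed at 1 s/cycle for 100 cycles in TRHR-expressing cells.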
# The depositor's hits bear a star; nt = not tested or not shown; ! = a repeat was not active. Shown are actives, neighbours in structure and some others; about 3.6% of the full set was active somewhere. Unless noted, no stated cut-off is given here; in the data, active means activation above about 30%; inactive means the rest.
SMILES,D1 PAM,TRHR ag,D1 antag,D1 agonist,LDHA block,TRHR PAM
COc1cccc(C2C(C(=O)Nc3ccccc3)=C(C)Nc3ncnn32)c1OC (stereo not drawn),nt,nt,nt,nt,2,nt
CN1CCN(S(=O)(=O)c2ccc(NC(=O)Nc3cccc(Cl)c3)cc2)CC1,-9,3,-48*,11,-3,-2
Cc1ccc(-c2nc3ccccc3o2)cc1NC(=O)Cc1cccs1,-2,2,-4,3,-9,-12
CS(=O)(=O)c1ccc(F)c(NCc2ccccc2Cl)c1,nt,nt,nt,nt,-7,nt
COc1ccc(C2C=C(c3ccc(Cl)cc3)Nc3nc(NC(C)=O)nn32)cc1 (stereo not drawn),-5,-2,-3,40*,nt,9
Cc1ccc(C(CC(=O)O)NC(=O)C2CCC2)cc1 (stereo not drawn),nt,nt,nt,nt,0,nt
CCCn1c(=O)[nH]c(=O)c2cc(C(=O)Nc3ccc(C)c4ncccc34)cnc21,nt,nt,nt,nt,15,nt
CCCOC(=O)C1[C@H]2C(=O)N(Cc3ccco3)C[C@]23C=C[C@H]1O3 (stereo partly drawn),-10,0,-61*,-1,-1,6
Cc1ccc(S(=O)(=O)N2CCC(C(=O)OC(C)C(=O)N3CCCC3)CC2)cc1 (stereo not drawn),nt,nt,nt,nt,1,nt
CC1CC(C)CN(CC(=O)N2CCc3[nH]c4ccccc4c3C2)C1 (stereo not drawn),0,0,-6,9,2,1
c1ccc(CSc2ncn(-c3nc(N4CCOCC4)nc(N4CCOCC4)n3)n2)cc1,nt,nt,nt,nt,5,nt
CCOC(=O)CNc1nc(Cl)nc(Nc2ccc(C)cc2)n1,-1,0,-3,0,-2,2
Cc1ccc(NC(=O)C2OCCc3ccccc32)cc1 (stereo not drawn),-7,-1,-3,2,-5,18
Cc1ccc(NC(=O)c2ccc3c(=O)n4c(nc3c2)CCCCC4)nc1,0,0,14,1,-12,1
C/C(=N/NC(N)=S)c1cc2ccc(O)cc2oc1=O,-5,4,6,6,2,2
COc1ccccc1C(=O)Nc1ccccc1N1CCN(S(C)(=O)=O)CC1,-7,-4,-37*,18,-7,-2
COc1cc([N+](=O)[O-])ccc1NC(=O)NCC1CCN(Cc2ccc(Cl)cc2)CC1,-10,3,-33*,31*,1,16
CCN(CC)S(=O)(=O)c1ccc(Oc2cccc(C)c2)c(NC(=O)c2ccccn2)c1,nt,nt,nt,nt,4,nt
COc1ccc(C2=NOC(COc3ccc([N+](=O)[O-])cc3)C2)cc1 (stereo not drawn),-10,0,-32*,9,2,1
COc1cccc(NC(=O)c2ccccc2-c2nc(-c3ccc(Cl)cc3)no2)c1,3,-1,-33*,7,-5,-1
Nc1ccc2c(c1)OC1(CCCC1)O2,-3,0,-37*,1,16,4
CC(OC(=O)c1cccc(S(=O)(=O)Nc2cccc(C(F)(F)F)c2)c1)C(=O)Nc1ccc2c(c1)OCCO2 (stereo not drawn),-9,-2,-36*,4,2,0
CCOC(=O)c1ccc(NC(=S)N2CCSC2c2ccc(OC)cc2)cc1 (stereo not drawn),10,-1,19,40*,-7,7
CN(CC(=O)NC1CCCCNC1=O)Cc1cccc(F)c1 (stereo not drawn),nt,nt,nt,nt,-11,nt
Cc1ccccc1OCC(O)Cn1nnc2ccccc21 (stereo not drawn),-9,-1,-55*,20,4,-3
SMILES,D1 PAM,TRHR ag,D1 antag,D1 agonist,LDHA block,TRHR PAM
COc1ccc(CSc2ccc(S(=O)(=O)N3CCCCC3)cn2)cc1F,-3,2,-42*,6,-1,-4
C=C(C)c1cccc(C(C)(C)NC(=O)N2CCN(c3ccc(OC)cc3)CC2)c1,-7,0,-37*,0,-2,-3
CC(C)[C@H](NC(=O)c1ccccc1Br)C(=O)OCc1nc2ccsc2c(=O)[nH]1,-3,0,-30*,2,-7,-8
Cc1ccc(C)c2[nH]c(=O)c(CN(CCN3CCCC3)C(=O)Nc3cccc(Cl)c3)cc12,-11,0,-12,39*,1,3
Cc1ccc(N/C(N)=N/c2nc(CSc3nnc(N)s3)cc(=O)[nH]2)cc1,-4,0,-34*,5,-9,3
COCCN1C(=O)c2n[nH]c(-c3ccco3)c2C1c1ccccc1 (stereo not drawn),nt,nt,nt,nt,6,nt
COc1ccc(N(C)S(=O)(=O)c2cccc(C(=O)NC3CCC(C)CC3)c2)cc1 (stereo not drawn),5,1,-10,2,-2,-5
CC(=O)N(CCC1(Cc2ccccc2)CCCC1)C1CCOC(C)(C)C1 (stereo not drawn),nt,nt,nt,nt,2,nt
CCc1ccc2c(Cl)c(C(=O)N/N=C/c3c[nH]c4ccccc34)sc2c1,-5,2,-22,2,-5,8
O=C(Cn1c(=O)c2c(ncn2C2CCCC2)n(Cc2ccccc2)c1=O)NCc1cccc(Cl)c1,nt,nt,nt,nt,6,nt
CCN(CC)C(=O)Cc1c(C)[nH]c2ccc(F)cc12,nt,nt,nt,nt,3,nt
COc1ccc2c(c1)CC(C(=O)NCCN1CCN(c3cccc(Cl)c3)CC1)CO2 (stereo not drawn),-2,0,-47*,24,0,-4
CC(=O)OCC(=O)Nc1ccc(C(C)=O)cc1,3,1,3,4,-3,-5
CCCN(CCC)CC(O)Cn1cc(/C=C/C(=O)c2ccc(OC)cc2)c2ccccc21 (stereo not drawn),7,-2,-41*,128*,-1,0
COc1ccc(S(=O)(=O)Nc2nc3ccccc3nc2Nc2ccccc2)cc1,nt,nt,nt,nt,-5,nt
CCOC(=O)c1c(C)[nH]c(C)c1S(=O)(=O)NCC(=O)NCc1ccc(C)cc1,-1,0,-2,4,5,-1
CSc1ccc(CN(C)CC(=O)Nc2c(F)cccc2F)cc1,-4,0,-27,3,-33*,-3
Nn1c(SCc2cccc(F)c2)nnc1-c1cccnc1,-5,1,-31*,2,2,2
O=C(Nc1ccc(OC(F)F)cc1)Nc1cccc(C(F)(F)F)c1,-5,4,-38*,19,0,-11
CC(=O)OCC(=O)c1c[nH]c2ccccc12,-6,1,11,0,2,-9
COc1ccc2c(C)cc(SCC(=O)NCc3ccc(C)cc3)nc2c1,nt,nt,nt,nt,2,nt
COc1ccc(OCc2cccc(C(=O)Nc3ccc(CN4CCCCC4)cc3)c2)cc1,-11,3,-20,48*,-2,-2
Cc1ccc(NC(=O)c2cccc3cccnc23)cc1,-7,0,-31*,0,-3,-1
O=C(Cn1cc(C(=O)c2ccccc2)c2ccccc21)NCc1ccccc1,nt,nt,nt,nt,-35*,nt
COc1ccc(COC(=O)CCS(=O)(=O)c2ccc(C)cc2)cc1,1,-1,-44*,7,2,4
COc1ccc(/C=C/C(=O)c2ccc(C)cc2)cc1,nt,nt,nt,nt,8,nt
CC(=O)c1ccc(NC(=O)N2CCN(c3cccc(Cl)c3)CC2)cc1,-8,-2,-51*,20,-3,3

# Screens (PubChem)
